The values below come from PubChem BioAssay AID2205 (University of Pittsburgh Molecular Library Screening Center, 2009).

Molecules are shown by their SMILES. Hit rate of the full screen: of about 200,000 compounds, about 1,600 (0.8%) were called active.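 The calls were made as follows: active = plate Z-score above 3 for both tubulin-high and condensed-nucleus cell shares, with cell loss under 80%, at 10 µM; inactive = the rest, inconclusive results apart.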 This excerpt belongs to a sample that is enriched for actives.

The nature of this experiment: microtubule stabilizers in HeLa cells, primary screen, imaging, high-content imaging (AID 2205).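 As to % tubulin-high responders: anti alpha tubulin signal scored within the nucleus-defined area of each cell.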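 As to toxicity: 0% = mean cell density of plate MIN control wells and 100% = no cells.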 To be noted: HeLa tubulin immunostaining HCS, 24 h, at 10 µM; % Hoechst-high responders: measured here: nuclear condensation Hoechst responders, stronger effect = higher value, share of cells brighter than vehicle mean+2SD; % tubulin-high responders: stronger effect = higher value, share of cells brighter than vehicle mean+2SD; toxicity: measured here: cytotoxicity by cell density.
Regarding `O=C(Cn1nnc(-c2ccccc2)n1)N/N=C/c1ccc(-c2ccc(Cl)cc2)o1`, the % Hoechst-high responders came to 2.75%, the % tubulin-high responders is 3.12% (inactive) and the toxicity was 5.19%.
The corresponding values for `COc1ccc(-c2cc(C(=O)NCc3ccco3)no2)cc1OC` are 1.41%, 1.62% (inactive) and 8.27%.
The corresponding values for `CCCCN1C(=O)CCC(C(=O)O)C1c1ccc(OC)cc1` (stereo unspecified) are 2.91%, 4.23% (inactive) and 11.7%.
Taken in the same sequence, the figures for `Cc1cc(C)c2c(c1)cc(C)c1nnc(SCC(=O)Nc3cc(C)on3)n12` were 18.1%, 40.6% (active) and 66.4%.
Regarding `O=C(CCn1ccc([N+](=O)[O-])n1)Nc1nccs1`, the % Hoechst-high responders worked out at 2.43%, the % tubulin-high responders was 6.18% (inactive) and the toxicity amounted to 8.86%.
Taken in the same sequence, the figures for `CCOC(=O)c1c(C)[nH]c(C(=O)COc2ccc3c(c2)OCO3)c1C` were 3.29%, 2.42% (inactive) and 11.4%.
Consider `COCC(C)n1c(C)cc(C(=O)COc2ccc(C)nc2[N+](=O)[O-])c1C` (stereo unspecified), for which the % Hoechst-high responders amounted to 1.67%, the % tubulin-high responders was 1.5% (inactive) and the toxicity came out at 6.06%.
The corresponding values for `Cc1cc(-c2nnc(CCC(=O)NC(c3ccccc3)c3ccccc3)o2)no1` are 1.8%, 2.51% (inactive) and 7.53%.
The corresponding values for `CCOC(=O)CC(NC(=O)C1c2ccccc2Oc2ccccc21)c1ccc(C)cc1` (stereo unspecified) are 1.91%, 1.78% (inactive) and 3.3%.
Taken in the same sequence, the figures for `COc1cccc(NC(=O)c2ccc(S(=O)(=O)N(C)C)cc2)c1` were 1.38%, 3.01% (inactive) and 1.8%.
With `O=C(Nc1ccon1)c1sc2ccccc2c1Cl`, the % Hoechst-high responders stood at 2.6%, the % tubulin-high responders is 2.29% (inactive) and the toxicity was 5.2%.
The corresponding values for `Cc1nccn1CCCNC(=O)CC1C(=O)NCCN1Cc1ccc(Cl)c(F)c1` (stereo unspecified) are 2.31%, 2.68% (inactive) and 1.05%.
Turning to `CCOC(=O)N1CCN(C(=O)c2ccccc2N(Cc2ccccc2)S(=O)(=O)c2ccc(OC)cc2)CC1`, the % Hoechst-high responders turned out to be 60.4%, the % tubulin-high responders was 17.8% (active) and the toxicity worked out at 42.6%.
For the compound `COC(=O)c1cc(C(=O)N(Cc2ccccc2)c2ccccn2)cc([N+](=O)[O-])c1`, the % Hoechst-high responders was found to be 2.13%, the % tubulin-high responders is 3.91% (inactive) and the toxicity amounted to 2.76%.
The corresponding values for `O=c1cc(N2CCCCC2)c(-c2ccccc2)nn1Cc1cccc(F)c1` are 0.91%, 7.03% (inactive) and 4.95%.
Taken in the same sequence, the figures for `CCOC(=O)c1nc(-c2ccc3c(c2)OCO3)[nH]c1C` were 10.2%, 26.6% (active) and 43%.
Regarding `Oc1ccc(Cl)cc1/C=N/c1nc2ccccc2[nH]1`, the % Hoechst-high responders was 3.67%, the % tubulin-high responders was 2.45% (inactive) and the toxicity worked out at 20.5%.
The corresponding values for `CCOc1cccc(-n2nnnc2-c2ccc(OC)cc2)c1` are 43.4%, 37.6% (active) and 41.8%.
`CCC1=C(C(=O)OC)C(c2cc(OC)ccc2OC)C(C#N)=C(N)O1` (stereo unspecified): the % Hoechst-high responders was 3.6%, the % tubulin-high responders was 3.6% (inactive) and the toxicity was found to be 4.77%.
Taken in the same sequence, the figures for `CCOC(=O)Cc1ncccc1C(=O)Nc1ccc(OC)cc1` were 2.23%, 3.2% (inactive) and 5.66%.
Taken in the same sequence, the figures for `Cc1ccc(S(=O)(=O)C2(S(=O)(=O)c3ccc(C)cc3)CCCC2)cc1` were 39.1%, 36.4% (active) and 67.7%.
The corresponding values for `COc1ccc(-n2nnnc2-c2nc3ccccc3s2)cc1` are 2.51%, 4.84% (inactive) and 1.66%.
Regarding `CCOC(=O)c1sc2nc(C)nc(SCC(N)=O)c2c1C`, the % Hoechst-high responders stood at 2.34%, the % tubulin-high responders is 3.35% (inactive) and the toxicity came to 5.02%.
Taken in the same sequence, the figures for `COc1cc(/C=C(\C#N)c2nc3c(s2)CC(C)CC3)ccc1O` (stereo unspecified) were 2.11%, 1.86% (inactive) and 0.488%.
Consider `C=CCn1cc(C(=O)NCc2ccc(Cl)cc2)c(=O)c2cc(S(=O)(=O)N(CC)CC)ccc21`, for which the % Hoechst-high responders stood at 2.4%, the % tubulin-high responders is 2.86% (inactive) and the toxicity was found to be 5.36%.
Taken in the same sequence, the figures for `COc1ccc(C(=O)NC(=S)Nc2ccc(N3CCCC3)cc2)cc1OC` were 1.47%, 1.79% (inactive) and 9.06%.
Taken in the same sequence, the figures for `O=C(Nc1ccccc1)/C(=C/c1ccc([N+](=O)[O-])cc1)NC(=O)c1ccccc1` were 4.34%, 2.81% (inactive) and 7.05%.
Taken in the same sequence, the figures for `CCCOC(=O)c1[nH]c2c(c1C)C(=O)CC(c1cccs1)C2` (stereo unspecified) were 49.4%, 25.2% (active) and 48.6%.
For the compound `Cc1cccc(-c2ncc(CN3CCC(CO)(CCCc4ccccc4)CC3)cn2)c1`, the % Hoechst-high responders came to 2.55%, the % tubulin-high responders is 2.1% (inactive) and the toxicity worked out at 2.96%.
Taken in the same sequence, the figures for `CCOc1ccc(Br)cc1S(=O)(=O)Nc1ccc(C(=O)OC(C)C(=O)N(C)c2ccccc2)cc1` (stereo unspecified) were 0.626%, 6.66% (inactive) and 0.658%.
Taken in the same sequence, the figures for `COC(=O)C1=C(C)OC(N)=C(C#N)C1c1cc(OC)ccc1OC` (stereo unspecified) were 4.1%, 4.68% (inactive) and 10.9%.
The corresponding values for `O=C(CSc1ccccn1)Nc1nc2c(ccc3ccccc32)s1` are 1.64%, 2.26% (inactive) and 7.1%.
For `CCc1ccccc1NC(=S)N(CCN1CCCCCC1)Cc1ccco1`, the % Hoechst-high responders is 2.22%, the % tubulin-high responders is 4.39% (inactive) and the toxicity is 2.58%.
The corresponding values for `Cc1csc(CN(C)C(=O)CC2C(=O)NCCN2CC(C)(C)C)n1` (stereo unspecified) are 2.16%, 2.8% (inactive) and 7.49%.
The corresponding values for `CN1CCN(C(=O)/C(=C\c2ccc3c(c2)OCO3)NC(=O)c2cccs2)CC1` are 1.07%, 1.67% (inactive) and 6.65%.
Taken in the same sequence, the figures for `O=C(Nc1ccn(Cc2ccccc2)n1)c1n[nH]c([N+](=O)[O-])c1Cl` were 13.3%, 9.59% (active) and 24.4%.
Consider `CC1(C)CC(=O)C(CC(=O)N2CCC(Cc3ccccc3)CC2)C(=O)C1`, for which the % Hoechst-high responders came to 2.54%, the % tubulin-high responders was 4.67% (inactive) and the toxicity was found to be 7.14%.
